Source: PubChem (Broad Institute)
A selection follows.
aSyn UTR act: Activators via SNCA 5'UTR binding, MLPCN. activity score, % (tested at 7.5 µM), hits read low. hit rate 7.1% among 300,000. alpha-synuclein 5'UTR reporter, activators screen; in the data active = activity score below about -60%
Each line names hits and unclear results; the compound was inactive in the other large screens.

CC(/C=C/c1ccco1)=N/NC(=O)OC(C)(C)C	aSyn UTR act -129
Cn1c(=O)c(-c2cc(Br)ccc2N)nc2ccccc21	aSyn UTR act -64.1
CN1CCN(C(=O)/C=C/c2c(F)cccc2Cl)CC1	aSyn UTR act -68
CCCCOc1ccc(NC(=O)c2cnc(C)cn2)cc1	aSyn UTR act -112.9
Cc1ccc(NC(=O)NCC2CC2(Cl)Cl)cc1 (stereo not drawn)	aSyn UTR act -165
S=C(Nc1ccc(Br)cc1)NC1CCCC1	aSyn UTR act -124
CCc1ccc2nc(N(CCCN(C)C)C(=O)c3ccc(S(=O)(=O)N(C)C4CCCCC4)cc3)sc2c1	none
Cc1ccccc1OCc1nnc2c3cnn(C)c3ncn12	aSyn UTR act -187
Cc1ccc(-c2nc(NCc3ccco3)n(C(=O)c3ccco3)n2)cc1	aSyn UTR act -143
O=C(NC(=S)Nc1nc2c(s1)CCCC2)c1ccccc1	aSyn UTR act -345
Cc1cccc(C(=O)CC(=O)c2cc(Cl)ccc2O)c1	none
Cc1cnc(C(=O)Nc2ccc(F)c(F)c2)cn1	aSyn UTR act -132.9
COc1ccc(C(=O)Nc2nccs2)cc1[N+](=O)[O-]	aSyn UTR act -74
O=C(CC(=O)c1cc(Cl)ccc1O)c1ccccc1	aSyn UTR act -99
CCN1/C(=C/C=C/c2oc3ccc(-c4ccccc4)cc3[n+]2CC)Oc2ccc(-c3ccccc3)cc21	none
O=[N+]([O-])c1cccc(-c2csc(N/N=C/c3cccc(O)c3)n2)c1	aSyn UTR act -216
Cc1ccccc1NC(=O)c1nnn(-c2ccc3c(c2)OCCO3)c1N	aSyn UTR act -135.4
CC(C)CC(=O)NC(=S)Nc1ccc(Cl)cn1	aSyn UTR act -68
COc1cccc(NC(=O)/C=C/c2ccccc2[N+](=O)[O-])c1	aSyn UTR act -202
COc1cccc(-c2cc(C(=O)N3CCCc4ccccc43)no2)c1	aSyn UTR act -126
COc1ccc(/C=N/Nc2nc3ccccc3s2)cc1O	none
CC(C)(C)C1CCc2onc(C(=O)Nc3cccc(O)c3)c2C1 (stereo not drawn)	aSyn UTR act -92
Nc1ccccc1NC(=O)c1ccccc1N	aSyn UTR act -139.0
Cc1cc(NC(=O)c2ccc3nc(C)sc3c2)no1	aSyn UTR act -123
O=Cc1cc(-c2ccccc2)[nH]c1-c1ccccc1	aSyn UTR act -64
Cc1c(C(=O)Nc2ccccc2)sc2nc[nH]c(=O)c12	aSyn UTR act -72
COc1ccc(Br)cc1CNC(=O)C1CCN(C(=O)N(C)C)CC1	none
CS(=O)(=O)c1nc(S(=O)(=O)c2ccc(Cl)cc2)c(N2CCOCC2)s1	aSyn UTR act -75
Nc1nc(CSCc2ccccc2)nc(N2CCOCC2)n1	aSyn UTR act -67.2
C/C(=N\NC(=O)c1ccccn1)C12CC3CC(CC(C3)C1)C2	aSyn UTR act -131
O=C(c1cn(-c2ccc(Cl)c(Cl)c2)nn1)C1CC1	aSyn UTR act -107
Fc1ccc(CNc2ncnc3c2cnn3-c2ccccc2)cc1	aSyn UTR act -71
CCCCCCCn1c(NC(=O)CC)nc2ccccc21	none
Cc1cc(NC(=O)c2cc3cccc([N+](=O)[O-])c3[nH]2)ccc1F	aSyn UTR act -93
CN(C)c1cccc(C(=O)N/N=C/c2ccsc2)c1	aSyn UTR act -157
O=[N+]([O-])c1ccc(/C=N/Nc2nc3ccccc3o2)cc1	aSyn UTR act -186.4
c1ccc(CSc2nnc(-c3cccs3)o2)cc1	aSyn UTR act -169.8
CCOC(=O)c1cnc2c(OC)cccc2c1N1CCN(c2ccccc2OC)CC1	none
CN(C)S(=O)(=O)c1ccc(N2C(=O)CC2(/C=C/c2ccccc2)C(=O)NC2CCCC2)cc1 (stereo not drawn)	none
CCOc1ccc(/C=N/n2cc(-c3ccccc3)[nH]c2=S)cc1	aSyn UTR act -64.8
COc1ccc(/C=N/NC(=S)Nc2ccccc2[N+](=O)[O-])cc1O	aSyn UTR act -131.0
COc1ccsc1NC(=O)OCc1ccc(Cl)cc1	aSyn UTR act -69
Cc1ccc(-n2nc3cc(C)c(NC(=S)NC(=O)/C=C/c4ccco4)cc3n2)cc1	aSyn UTR act -257
Fc1cnc(N2CCc3ccccc32)nc1N1CCc2ccccc21	aSyn UTR act -82
COc1ccc2c(c1)sc1nc(-c3ccccc3)cn12	none
CC1CCCCN1C(=S)NCCc1ccccc1 (stereo not drawn)	aSyn UTR act -93
COc1cc(/C=N/NC(=O)c2ccccn2)ccc1OC(=O)c1ccc(Br)cc1	aSyn UTR act -84
CCCNC(=O)C1CC(=O)N(c2ccc(OCc3ccc(Cl)cc3)cc2)C1 (stereo not drawn)	aSyn UTR act -108.4
CN(C)S(=O)(=O)c1cccc(NC(=S)N/N=C/c2cc(Br)ccc2O)c1	none
C=CCn1c(SCC(=O)c2[nH]c(C)c(C(=O)OC)c2C)nc2scc(-c3ccc(OC)c(OC)c3)c2c1=O	none
CCN(CC)C(=S)SCC(=O)c1ccc(Br)cc1	aSyn UTR act -110
Cc1cc(C)n2nc(C(=O)Nc3ccc4c(c3)OCO4)cc2n1	aSyn UTR act -84.3
Cc1ccc(NC(=O)C2CC2c2ccccc2)c([N+](=O)[O-])c1 (stereo not drawn)	aSyn UTR act -88
Fc1ccc(-c2cn3cc(C(F)(F)F)cc(Cl)c3n2)cc1	aSyn UTR act -101
C=C(C)CNC(=S)N/N=C/c1ccc(N2CCOCC2)cc1	aSyn UTR act -64
O=C(N/N=C/c1ccc(-c2ccccc2[N+](=O)[O-])o1)[C@H]1C[C@@H]1c1ccccc1	aSyn UTR act -79
CC(=O)c1c(C)[nH]c(C(=O)OCC(=O)N2CCc3ccccc32)c1C	aSyn UTR act -130.7
COc1cc(/C=C2\CCC/C(=C\c3ccc(O)c(OC)c3)C2=O)ccc1O	aSyn UTR act -394
CCOc1cc(/C=C2/NC(=S)NC2=O)ccc1OCc1ccc([N+](=O)[O-])cc1	none
CCc1ccc2[nH]c(C(=O)Nc3ccc(Br)c(C)n3)cc2c1	aSyn UTR act -146
COC(=O)c1ccc(COC(=O)c2ccc(SC)cc2OC)cc1	aSyn UTR act -115
Cc1cc(-c2ccco2)c(C#N)c2nc3ccccc3n12	aSyn UTR act -100
N#Cc1c(NC(=O)CCCC(=O)O)sc2c1CCCCC2	none
CC1(C)Cc2c(c(N3CCOCC3)nc3sc(C(=O)Nc4ccccc4)c(N)c23)CO1	aSyn UTR act -74
Cc1ccc(Cl)c(NC(=O)CCl)c1Cl	aSyn UTR act -87
CC(C)c1ccc(/C=C(\c2nc3ccccc3[nH]2)S(=O)(=O)c2ccccc2)cc1	aSyn UTR act -81
CC1C/C(=C/c2ccncc2)C(=O)/C(=C/c2ccncc2)C1 (stereo not drawn)	aSyn UTR act -107
CCCC(=O)Nc1ccc(C(=O)/C=C/c2ccc(SC)cc2)cc1	aSyn UTR act -70
O=C(Nc1cccc(Cl)c1)N1CCc2ccccc2C1	aSyn UTR act -185
O=[N+]([O-])c1ccc(S(=O)(=O)Nc2cccc(-c3ccc(N4CCOCC4)nn3)c2)cc1	aSyn UTR act -83.5
CN(C)C(=O)N1CCCC(C(=O)NCCc2ccccc2)C1 (stereo not drawn)	aSyn UTR act -91
CCCCn1c(SCC(=O)N2c3ccccc3CCc3ccccc32)nc2c1c(=O)n(C)c(=O)n2C	none
COc1ccc(/C=C2\OC(=O)c3c(OC)cccc32)cc1OC	aSyn UTR act -200
COc1ccc(COC(=O)N/N=C/c2cccs2)cc1	aSyn UTR act -66
CC(C)c1ccc(Nc2ncccc2C(=O)O)cc1	aSyn UTR act -101
O=C(O)c1ccc(Cn2nnc3sc4c(c3c2=O)CCCC4)cc1	aSyn UTR act -151
